Data as given in ChEMBL document CHEMBL3988442, “University of Dundee, Small-Polar-MMV Screening Library” (2021).
In all, about 69,000 compounds went through this assay and about 950 (1.4%) showed an effect of 50% or more. Many of the other results were omitted from the sample, so strong results are more common in it than they were.

What follows are molecules tested on Mycobacterium tuberculosis (assay: Cornell M. t heat shock assay; further: in the data most compounds retested in dose-response had high values).
Assay type: functional, organism-based
Set-up: dose or concentration left out as unconfirmed
For CN1CC[C@@H]2OC[C@H](C(=O)N(C)Cc3ccccn3)C[C@@H]2C1.O=C(O)C(F)(F)F.O=C(O)C(F)(F)F, the “Percent Effect” value was 42.17%.
Cc1nc2cc(O)nn2c(C)c1CCC(=O)NCCCC(C)C was tested, and the “Percent Effect” value was -0.01064%.
With CO[C@H]1C(=O)N(C)C2(CCNCC2)[C@@H]1C(=O)Nc1ccccc1 the “Percent Effect” value was 47.74%.
Cc1cc2c(=O)n3c(nc2s1)CCN(Cc1cnc(C)n1C)CC3.Cl was tested, and the “Percent Effect” value was 0.614%.
For CC(C)n1c(=O)nc2n1C(=O)N(c1ccc(Cl)cc1)C2, the “Percent Effect” value was 4.407%.
In the case of CCOCC1CN(c2ccncn2)Cc2cnn(CC3CC3)c21.O=C(O)C(F)(F)F.O=C(O)C(F)(F)F (stereo unspecified), the “Percent Effect” value is reported as -24.31%.
For Cc1nc2cc(-c3nccn3C)nn2c(N2CCC(O)CC2)c1C.Cl, the “Percent Effect” value was 0.7953%.
With Cc1cc(C)n(-c2nc(NCCCO)c3c4c(sc3n2)CCCC4)n1 the “Percent Effect” value was 101.1%.
In the case of COCCN1CCC2(CCN(c3ncccn3)CC2)C1=O.O=C(O)C(F)(F)F, the “Percent Effect” value is reported as -21.42%.
With CSc1ccc(CNC(c2ccc(F)cc2)c2nccn2C)cc1 (stereo unspecified) the “Percent Effect” value was 112.9%.
In the case of Cc1cncc(C(=O)N2C[C@@H]3CN(S(C)(=O)=O)CCO[C@@H]3C2)c1.O=C(O)C(F)(F)F, the “Percent Effect” value is reported as 15.78%.
With COc1cc2cc(C)c(SCCN3CCCCC3)nc2cc1OC.Cl the “Percent Effect” value was 8.064%.
With Cc1nc(CN2C(=O)C[C@H]3[C@H]2CCN3C2CCOC2)cs1.O=C(O)C(F)(F)F (stereo partly specified) the “Percent Effect” value was -20.37%.
Clc1ccc(OCCNCCn2cccn2)cc1 was tested, and the “Percent Effect” value was -6.93%.
COCCC(=O)Nc1nccn1Cc1ccc(Br)cc1 was tested, and the “Percent Effect” value was 102.5%.
O=C(NCc1ccccn1)[C@@H]1COC[C@H]2CN(C3CCC3)C[C@H]21.O=C(O)C(F)(F)F.O=C(O)C(F)(F)F was tested, and the “Percent Effect” value was 3.202%.
For O=C(NCCc1cccc(F)c1)C1(n2cnnn2)CCCCC1, the “Percent Effect” value was 90.07%.
For Cc1ncc(CN2CCc3c(nc(-c4ccccn4)[nH]c3=O)C2)n1C, the “Percent Effect” value was 8.847%.
For Cc1csc([C@@H]2C[C@H]3CN(c4ncc(F)cn4)C[C@H]3O2)n1.O=C(O)C(F)(F)F, the “Percent Effect” value was 25.07%.
In the case of CCN1CCC2(C=C(C(=O)NC3CC3)c3ccccc32)CC1.O=C(O)C(F)(F)F, the “Percent Effect” value is reported as -9.893%.
In the case of COCC1N(C(=O)c2ccco2)[C@H]2CC[C@]1(O)CC2 (stereo partly specified), the “Percent Effect” value is reported as 16.02%.
For O=C(O)C(F)(F)F.O=C([C@H]1C[C@@H]2CCN(C3CCOCC3)C[C@H]2O1)N1CCCC1, the “Percent Effect” value was -29.11%.
In the case of COc1ccc(CN2C[C@@H](OCc3ccccn3)[C@H]3COC[C@H]32)cc1.O=C(O)C(F)(F)F.O=C(O)C(F)(F)F, the “Percent Effect” value is reported as -14.6%.
In the case of COc1ncccc1CN1C[C@H]2C[C@@H](C(=O)NCC3CC3)N(C)[C@H]2C1.O=C(O)C(F)(F)F.O=C(O)C(F)(F)F.O=C(O)C(F)(F)F, the “Percent Effect” value is reported as -0.5017%.
CS(=O)(=O)N1CCN(c2cc(N3CCCC3CO)ncn2)CC1 (stereo unspecified) was tested, and the “Percent Effect” value was -0.07305%.
With COCC1COCCC12CCN(Cc1nccs1)CC2.O=C(O)C(F)(F)F (stereo unspecified) the “Percent Effect” value was 8.236%.
In the case of CS(=O)(=O)NC1CCN(C(=O)c2cc3ccccc3s2)C1 (stereo unspecified), the “Percent Effect” value is reported as 0.7353%.
In the case of O=C(O)C(F)(F)F.O=C(c1ccno1)N1CC[C@@H]2O[C@@H](COCCN3CCCC3)CC[C@@H]21, the “Percent Effect” value is reported as -5.47%.
CC(C)(C)c1cc(NC(=O)CN2CCCC2Cn2cncn2)on1 (stereo unspecified) was tested, and the “Percent Effect” value was 2.377%.
CNC(=O)[C@H]1C[C@@H]2CN(Cc3cccnc3OC)C[C@@H]2N1C(C)=O.O=C(O)C(F)(F)F.O=C(O)C(F)(F)F was tested, and the “Percent Effect” value was -6.106%.
COc1ccc(CN(Cc2cncn2C)CC2CCCO2)cc1OC.O=C(O)CC(O)(CC(=O)O)C(=O)O (stereo unspecified) was tested, and the “Percent Effect” value was -6.379%.
For COCCN1CCC(c2nc3ccc(-c4ccccc4)cn3n2)CC1.O=C(O)C(F)(F)F, the “Percent Effect” value was -23.12%.
CC(C)NC(=O)[C@H]1C[C@H]2OCC[C@H]2N(Cc2ccc3ccccc3n2)C1.O=C(O)C(F)(F)F.O=C(O)C(F)(F)F was tested, and the “Percent Effect” value was -9.211%.
Cc1cccc(CNC(Cc2ccsc2)c2nc(C)c(C)s2)n1.Cl (stereo unspecified) was tested, and the “Percent Effect” value was 106.6%.
For CCc1c(C)sc(NC(=O)CN2CCN(CC)CC2)c1C(=O)OC, the “Percent Effect” value was 103.2%.
For COc1cccc([C@H]2CN(C(=O)c3cc(C)on3)C[C@@H]2N)c1, the “Percent Effect” value was -0.4367%.
With CCC(=O)N1CCc2[nH]cnc2C12CCN(C(=O)CCS(C)(=O)=O)CC2 the “Percent Effect” value was 77.54%.
For Cc1cccc(-c2ncc(CNC(C)Cc3ncccc3C)cn2)c1 (stereo unspecified), the “Percent Effect” value was 1.404%.
With O=C(O)C(F)(F)F.O=C1N(Cc2cccnc2)CCC12CCCN(c1ncc(F)cn1)C2 (stereo unspecified) the “Percent Effect” value was 4.445%.
CCSCCNc1nc2c(s1)c(C)nn2C was tested, and the “Percent Effect” value was 6.366%.
COc1ccc(CNC(Cc2ccsc2)c2ccc(C)cn2)c(OC)c1 (stereo unspecified) was tested, and the “Percent Effect” value was 104.3%.
For CCn1ccc(-c2cc(NCCCOc3cccc(C)c3)nc(C)n2)n1, the “Percent Effect” value was 104.2%.
Cc1nc2c(Nc3ccc(C#N)cc3)nc(N)nc2n1C was tested, and the “Percent Effect” value was 5.734%.
In the case of CC(=O)Nc1nc(C(=O)Nc2ccc(N3CCCCC3)nc2)cs1, the “Percent Effect” value is reported as 50.82%.
With O=C(Nc1ccc(Cl)cn1)c1nn(C2CCS(=O)(=O)C2)c2c1CCCC2 (stereo unspecified) the “Percent Effect” value was 11.75%.
Cc1nc(NCc2cccnc2)c2c(n1)c(C)nn2C was tested, and the “Percent Effect” value was 15.35%.
In the case of O=C(CC1CC1)N1C[C@@H]2CCN(c3cccnc3)C[C@@H]2C1.O=C(O)C(F)(F)F, the “Percent Effect” value is reported as -11.14%.
O=C(O)C(F)(F)F.O=C(O)C(F)(F)F.c1cc(CN2C[C@@H]3OCCN(CC4CCCO4)[C@@H]3C2)cs1 (stereo partly specified) was tested, and the “Percent Effect” value was -21.3%.
With Cc1cc(NC(=O)c2ccc(C)c(F)c2)[nH]n1 the “Percent Effect” value was 1.383%.
With CC(C)C(=O)Nc1cc(C(C)(C)C)nn1-c1ccccn1 the “Percent Effect” value was 4.241%.
Fc1cnc(N2CCCC3(COCCN(c4nccs4)C3)C2)nc1.O=C(O)C(F)(F)F.O=C(O)C(F)(F)F (stereo unspecified) was tested, and the “Percent Effect” value was 4.049%.
With CC(C)CC(=O)N1CC(=O)N(Cc2ccco2)CC(O)C1 (stereo unspecified) the “Percent Effect” value was 14.12%.
CN(C(=O)C(c1c(F)cccc1Cl)N(C)C)c1nccs1 (stereo unspecified) was tested, and the “Percent Effect” value was -3.774%.
With CO[C@H]1CN(C(=O)c2ccccn2)[C@@H]2CCCO[C@H]12.O=C(O)C(F)(F)F the “Percent Effect” value was 0.07759%.
For COc1ccccc1Oc1ncccc1CNC(=O)[C@@H](C)NC(C)=O, the “Percent Effect” value was 11.05%.
O=C(Cn1c(=O)oc2ccccc21)NCC(O)c1ccc2c(c1)CCO2 (stereo unspecified) was tested, and the “Percent Effect” value was -3.535%.
